The values below come from PubChem BioAssay (Tox21).

Results filed as inconclusive are left out. Values without a mark were called inactive. Calls come from the whole dose curve; as a rule, active = well fitted cell-killing curve with a large enough effect in the repeat runs; inconclusive = weak or mixed curves, or effect the other way; inactive = flat fitted curve, though single readings scatter.
% is set by controls: 0 for no effect and ±100 for the full control effect.

A short description of this experiment: qHTS assay to identify small molecule antagonists of the estrogen receptor alpha (ER-alpha) signaling pathway using the BG1 cell line in the presence of 0.1 nM 17-beta-estradiol - cell viability counter screen (AID 1259241). Note: nearly all actives have a fitted effect of over 40% in size. The settings on record: VM7Luc4E2 (BG1) viability, CellTiter-Fluor protease, 22 h, 0.1 nM estradiol agonist added; series mostly up to 92.4 µM; activity change, negative = cytotoxicity: at the top concentration. An excerpt: National Center for Advancing Translational Sciences [NCATS]
NIH Chemical Genomics Center [NCGC]
U.S. Environmental Protection Agency [EPA]
National Institutes of Environmental Health Sciences [NIEHS]
National Toxicology Program [NTP]
U.S. Food and Drug Administration [FDA]
Estrogen receptor (ER), a member of the nuclear hormone receptor plays an important role in development, metabolic homeostasis and reproduction. Two subtypes of ER, ER-alpha and ER-beta, have similar expression patterns with some uniqueness in both types. Endocrine disrupting chemicals (EDCs) and their interactions with steroid hormone receptors like ER causes disruption of normal endocrine function. Therefore, it is important to understand the effect of environmental chemicals in ER signaling pathway. For identifying ER antagonists, VM7Luc4E2 cell line was used to screen against Tox21 compound libraries.
VM7Luc4E2 cell line (provided by Denison MS, University of California) endogenously express full-length ER-alpha and is stably transfected with a plasmid containing four estrogen responsive elements (ERE) upstream of a luciferase reporter gene. The current screening for identification of ER-alpha inhibitors against Tox21 compound libraries used lower concentration (0.1 nM) of 17beta-Estradiol as a stimulator. The cytotoxicity of the Tox21 compound libraries against VM7Luc4E2 cell line was tested by measuring live-cell protease activity using CellTiter-Fluor assay in the same wells.
Tox21 Assay Protocol Summary:
VM7Luc4E2 cells were cultured in phenol red free assay medium containing 10% charcoal stripped FBS for 5 days prior to the assay. The cells were dispensed at 4,000 cells/well in 4 uL of assay medium into white wall/solid-bottom 1536-well plates (Corning Life Sciences, Corning, NY) using a Multidrop Combi (ThermoFisher Scientific, Waltham, MA) dispenser. After the assay plates were incubated at 37C and 5% CO2 for 24 hr, 23 nL of compounds dissolved in DMSO, positive controls or DMSO only was transferred to the assay plates by a Pintool station (Kalypsys, San Diego, CA). The transfer of compounds was followed by the addition of 1 uL of 0.1 nM (final concentration) agonist (17beta-Estradiol)/assay medium using a Flying Reagent Dispenser (FRD, Aurora Discovery, San Diego, CA). The plates were incubated at 37C and 5% CO2 for 22 hr. For cytotoxicity assay, 1 uL of CellTiter-Fluor reagent (Promega Corporation, Madison, WI) was added to each well using the FRD and after 30 min incubation at 37C and 5% CO2, The fluorescence intensity was measured using ViewLux plate reader (PerkinElmer, Shelton, CT).
Turning to `COC(=O)/C=C(/C)N`, the “activity change, negative = cytotoxicity” value is 2.57% [at 42.5 µM]. The same measure for `CN1CCN(c2c(F)cc3c(=O)c(C(=O)O)cn4c3c2SCC4)CC1`: -0.327% [at 42.5 µM]. The same measure for `O=C(O)C(=O)Cc1c[nH]c2ccccc12`: -5.18%; for `Cc1cn([C@@H]2O[C@H](CO)[C@@H](O)[C@@H]2F)c(=O)[nH]c1=O`: 4.07% [at 42.5 µM].

`OCCN1CCN(CCO)CC1`: the “activity change, negative = cytotoxicity” value was 12.1%.

With `C=CCc1cc(OC)c(O)c(C(=O)NCCO)c1`, the “activity change, negative = cytotoxicity” value is 1.87% [at 42.5 µM].

Take `CC(C)=CCCC(C)CCOC=O` (stereo not given): the “activity change, negative = cytotoxicity” value is 4.56%.

In the case of `NC/C=C/C(=O)O`, the “activity change, negative = cytotoxicity” value was 0.612% [at 42.5 µM].

As to `CCOC(=O)c1cc(=O)c2c(OCC(COc3cccc4oc(C(=O)OCC)cc(=O)c34)OC(=O)[C@@H](N)CCCCN)cccc2o1`, the “activity change, negative = cytotoxicity” value was 1.57% [at 42.5 µM]. The same measure for `CCCCNCCCC`: 13.8%. The same measure for `CCN1CC(CCN2CCOCC2)C(c2ccccc2)(c2ccccc2)C1=O` (stereo not given): -6.11% [at 42.5 µM]; for `NCCCN1CCN(CCCN)CC1`: -6.33%. The same measure for `CCCCNc1ccc(C(=O)OCCN(CC)CC)cc1`: -12.2% [at 42.5 µM]; for `Cc1cccc(C)c1NC(=O)CN1CCCCCC1`: 5.73% [at 42.5 µM]; for `CCCCCCCCOC(=O)CCCCCCCCC(=O)OCCCCCCCC`: 0.612%. For `CCCC1CCC(=O)O1` (stereo not given), the “activity change, negative = cytotoxicity” value is -16.5%. On to `O=c1[nH]cnc2c1ncn2[C@@H]1O[C@H](CO)[C@@H](O)[C@H]1O`, for which the “activity change, negative = cytotoxicity” value was 4.23% [at 42.5 µM]. The same measure for `CC(C)C[C@H](NC(=O)OCC1c2ccccc2-c2ccccc21)C(=O)O`: 3.11%; for `O=C1C=CC(=O)O1`: 12%; for `Cc1nnc(SCC2=C(C(=O)O)N3C(=O)[C@@H](NC(=O)Cn4cnnn4)[C@H]3SC2)s1`: -0.542% [at 42.5 µM]. Take `COc1nc(C)nc(NC(=O)NS(=O)(=O)c2ccccc2OCCCl)n1`: the “activity change, negative = cytotoxicity” value is 13.8%. Regarding `CCCCCCn1c(=O)c2c(ncn2C)n(C)c1=O`, the “activity change, negative = cytotoxicity” value is 6.29% [at 42.5 µM]. The same measure for `CC(C)(CO)[C@@H](O)C(=O)NCCC(=O)O`: 18.2%; for `COc1cc(N)c(Cl)cc1C(=O)NC1CCN(Cc2ccccc2)CC1`: -24% [at 42.5 µM]. The same measure for `CC(C)Nc1nc(N)nc(Cl)n1`: 8.3%; for `NNS(=O)(=O)c1ccc(Oc2ccc(S(=O)(=O)NN)cc2)cc1`: -1.43%; for `OC[C@H]1O[C@@H](O[C@H]2[C@H](O)[C@@H](O)[C@H](O)O[C@@H]2CO)[C@H](O)[C@@H](O)[C@H]1O`: 1.84%. For `O=C1N(c2ccccc2)c2ccccc2C1(Cc1ccncc1)Cc1ccncc1` the value was 12.1% [at 42.5 µM]; for `CCN(CC)C(=O)N(CC)CC`, 2.8%; for `C=CC(C)(O)CC/C=C(\C)CCC=C(C)C` (stereo not given), -3.63%. In the case of `OCCN(CCO)CCN(CCO)CCO`, the “activity change, negative = cytotoxicity” value was -2.33%.

Consider `CCCCC1CCC(=O)O1` (stereo not given), for which the “activity change, negative = cytotoxicity” value was -1.58%. The same measure for `CC(C)O`: -13%; for `FC(F)(F)c1ccccc1`: -2.39%. For `CCN(O)CC` the value was -0.839%.

As to `C1CCOC1`, the “activity change, negative = cytotoxicity” value was 0.636%.

For `CCCCc1ccc2nc(NC(=O)OC)[nH]c2c1`, the “activity change, negative = cytotoxicity” value was 5.99% [at 42.5 µM]. On to `CC1CN(c2ccccc2)NC1=O` (stereo not given), for which the “activity change, negative = cytotoxicity” value was 2.88%.

As for `CCN(CC)CCOc1ccc(Cc2ccccc2)cc1`, the “activity change, negative = cytotoxicity” value is -13.8% [at 42.5 µM]. `Cc1ccccc1C(=O)Nc1ccc(C(=O)N2CCCC(O)c3cc(Cl)ccc32)c(C)c1` (stereo not given): the “activity change, negative = cytotoxicity” value is 4.49% [at 42.5 µM].
